# Measurements reported in the supplement of paper PMC8728848.
# The entries come from a sample that favours the strongest signals as a whole.
# B1: AT5G17240(42) (Arabidopsis thaliana), Q6NQJ8 (protein)
# chain: MDLEHQTMETFLRWAAEIGISDSIDSSRFRDSCLGHSLSVSDFPDAGGRGLGAARELKKGELVLKVPRKALMTTESIIAKDLKLSDAVNLHNSLSSTQILSVCLLYEMSKEKKSFWYPYLFHIPRDYDLLATFGNFEKQALQVEDAVWATEKATAKCQSEWKEAGSLMKELELKPKFRSFQAWLWASATISSRTLHVPWDSAGCLCPVGDLFNYDAPGDYSNTPQGPESANNVEEAGLVVETHSERLTDGGFEEDVNAYCLYARRNYQLGEQVLLCYGTYTNLELLEHYGFMLEENSNDKVFIPLETSLFSLASSWPKDSLYIHQDGKLSFALISTLRLWLIPQSQRDKSVMRLVYAGSQISVKNEILVMKWMSEKCGSVLRDLPTSVTEDTVLLHNIDKLQDPELRLEQKETEAFGSEVRAFLDANCLWDVTVLSGKPIEFSRKTSRMLSKWRWSVQWRLSYKRTLADCISYCNEKMNNLLGTQDRLRDL
# How the values were obtained:
# Test in all cases: glycan array binding signal (z-score within array); higher = stronger binding
# Conditions in all cases: glycan notation: IUPAC condensed, linker removed
# [1] = target: GlcNAc(b1-6)Gal(b1-4)GlcNAc
# Procedure, shortened: (§1)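 Columns mapping to the same glycan were averaged after glycan names were converted to IUPAC-condensed notation. The data come from 3228 arrays in the Consortium for Functional Glycomics database, limited to those with an available protein sequence. Binding is reported as a within-array Z-score averaged across arrays of one protein sequence and across linkers.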
# [2] = target: Kdn(a2-3)Gal(b1-4)[Fuc(a1-3)]GlcNAc
# Procedure, shortened: as §1
# Kdn(a2-6)Gal(b1-4)GlcNAc = target: Kdn(a2-6)Gal(b1-4)GlcNAc
# Procedure, shortened: as §1
# [3] = target: Man(a1-2)Man(a1-3)[Man(a1-6)]Man(a1-6)[Man(a1-2)Man(a1-3)]Man(b1-4)GlcNAc(b1-4)GlcNAc
# Procedure, shortened: as §1
# [4] = target: Man(a1-2)Man(a1-6)[Man(a1-3)]Man(a1-6)[Man(a1-2)Man(a1-2)Man(a1-3)]Man(b1-4)GlcNAc(b1-4)GlcNAc
# Procedure, shortened: as §1
# Man(a1-6)Man = target: Man(a1-6)Man
# Procedure, shortened: as §1
# [5] = target: Neu5Ac(a2-3)Gal(b1-3)GalNAc
# Procedure, shortened: as §1
# [6] = target: Neu5Ac(a2-3)Gal(b1-4)GlcNAc(b1-3)Gal(b1-4)GlcNAc(b1-3)Gal(b1-4)GlcNAc(b1-2)Man(a1-3)[Neu5Ac(a2-3)Gal(b1-4)GlcNAc(b1-3)Gal(b1-4)GlcNAc(b1-3)Gal(b1-4)GlcNAc(b1-2)Man(a1-6)]GalNAc
# Procedure, shortened: as §1
# [7] = target: Neu5Ac(a2-3)Gal(b1-4)GlcNAc(b1-6)[Gal(b1-3)]GalNAc
# Procedure, shortened: as §1
# [8] = target: Neu5Ac(a2-3)Gal(b1-4)GlcNAc(b1-6)[Neu5Ac(a2-3)Gal(b1-3)]GalNAc
# Procedure, shortened: as §1
# Neu5Ac(a2-6)Gal = target: Neu5Ac(a2-6)Gal
# Procedure, shortened: as §1
# [9] = target: Neu5Ac(a2-6)Gal(b1-4)GlcNAc(b1-2)Man(a1-3)[Gal(b1-4)GlcNAc(b1-2)Man(a1-6)]Man(b1-4)GlcNAc(b1-4)GlcNAc
# Procedure, shortened: as §1
# [10] = target: Neu5Ac(a2-6)Gal(b1-4)GlcNAc(b1-2)Man(a1-6)[Gal(b1-4)GlcNAc(b1-2)Man(a1-3)]Man(b1-4)GlcNAc(b1-4)GlcNAc
# Procedure, shortened: as §1
# [11] = target: Neu5Ac(a2-6)Gal(b1-4)GlcNAc(b1-3)GalNAc
# Procedure, shortened: as §1
# [12] = target: Neu5Gc(a2-3)Gal(b1-4)[Fuc(a1-3)]GlcNAc
# Procedure, shortened: as §1
binder,measurement,setting,value
B1,glycan array binding signal (z-score),[1],1.88
same,glycan array binding signal (z-score),[2],-0.336
same,glycan array binding signal (z-score),Kdn(a2-6)Gal(b1-4)GlcNAc,-0.164
same,glycan array binding signal (z-score),[3],0.607
same,glycan array binding signal (z-score),[4],-0.172
same,glycan array binding signal (z-score),Man(a1-6)Man,0.232
same,glycan array binding signal (z-score),[5],-0.438
same,glycan array binding signal (z-score),[6],2.21
same,glycan array binding signal (z-score),[7],-0.303
same,glycan array binding signal (z-score),[8],-0.407
same,glycan array binding signal (z-score),Neu5Ac(a2-6)Gal,0.474
same,glycan array binding signal (z-score),[9],-0.171
same,glycan array binding signal (z-score),[10],-0.325
same,glycan array binding signal (z-score),[11],-0.543
same,glycan array binding signal (z-score),[12],-0.299
